PubChem BioAssay
Values joined by “and” are separate entries in the source; they are usually repeats but may differ in a detail not shown here. Equal entries are not always repeated. Active and inactive are the calls of the source.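 How the source made its calls, unless noted: active means compounds whose cell count with miR-34 switched on is under 0.7 times the count with it off; inactive means the rest.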

Key:
[1] = liver-stage malaria parasite growth inhibition, primary screen, cell-based, HepG2, luciferase luminescence, HepG2 viability (AID 624349; in the data active means parasite load remaining mostly below about 12%, no sharp cut-off; inactive means mostly above about 10%;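 further: 100% = mean of DMSO negative control wells on the same plate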); conditions: P. berghei liver stage in HepG2, luciferase luminescence, concentration not given here; parasite load remaining: stronger effect = lower value; viability: measured here: HepG2 viability without parasites
[2] = sensitizers of A549 cells to miR-34 induction, primary screen, imaging, A549 dox-inducible miR-34, nuclei and caspase counts (AID 1347080); conditions: A549 miR-34 inducible, Hoechst nuclei count, 48 h
[3] = hESC survival regulators, cell-based (AID 493140; call rule not given here;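 further: cells exposed to compounds for four days before counting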); conditions: human embryonic stem cell survival screen; stronger effect = higher value
[4] = stronger effect = lower value, cell number ratio, induced over uninduced
[5] = measured here: relative caspase fold change +Dox/-Dox
[6] = measured here: total cells with miR-34 induction, stronger effect = lower value
[7] = measured here: total cells without miR-34 induction

Compound	parasite load remaining [1]	viability [1]	fold change [2, 4]	fold change [2, 5]	cell count [2, 6]	cell count [2, 7]	survival [3]
CC(C)(C)n1nc(Cc2cccc3ccccc23)c2c(N)ncnc21	40.9% (inactive)	75%	1.05 (inactive)	1.15	5260	5010	
CC(C)(CO)C(O)C(=O)NCCC(=O)O (stereo not drawn)	190% (inactive)	105%	0.839 (inactive)	0.783	8190	9770	
CCCCCCCCCCCCCCCCOC[C@H](COP(=O)([O-])OCC[N+](C)(C)C)OC(=O)NC			0.941 (inactive) and 0.889 (inactive)	1.15 and 1.06	5360 and 4990	5690 and 5620	80.6 (inactive)
CCCCC/C=C\C[C@@H](O)/C=C/C=C\C/C=C\CCCC(=O)O			0.841 (inactive)	1.54	4740	5630	89.3 (inactive)
CCC(C)[C@H]1O[C@]2(CC[C@@H]1C)C[C@@H]1C[C@@H](C/C=C(\C)[C@@H](OC3C[C@H](OC)C(O[C@H]4C[C@H](OC)[C@@H](O)[C@H](C)O4)[C@H](C)O3)[C@@H](C)/C=C/C=C3\CO[C@@H]4[C@H](O)C(C)=C[C@@H](C(=O)O1)[C@]34O)O2 (stereo partly drawn)	54.4% (inactive)	90.4%	1.04 (inactive)	1.61	4770	4580	
CC/C=C\C/C=C\C/C=C\C/C=C\C/C=C\CCCC(=O)OCC	31% (inactive)	94%	1.01 (inactive)	1.98	11500	11400	
C[C@H]1[C@H](C)CC[C@]2(C(=O)O[C@@H]3O[C@H](COC4O[C@H](CO)[C@@H](OC5O[C@@H](C)[C@H](O)[C@@H](O)[C@H]5O)[C@H](O)[C@H]4O)[C@@H](O)[C@H](O)[C@H]3O)CC[C@]3(C)C(=CC[C@@H]4[C@@]5(C)C[C@@H](O)[C@H](O)[C@@](C)(CO)C5CC[C@]43C)[C@H]12 (stereo partly drawn)	109% (inactive)	74.2%	0.957 (inactive)	0.577	8940	9340	
CC(C)[N+]1(C)[C@@H]2CC[C@@H]1CC(OC(=O)C(CO)c1ccccc1)C2 (stereo partly drawn)	92% (inactive)	107%	0.845 (inactive)	1.32	9220	10900	
S=C(NC1CCCCC1)N1CCC(C2C=NC=N2)CC1 (stereo not drawn)	49.2% (inactive)	96.4%	0.857 (inactive)	1.52	8240	9620	6.25 (inactive)
Nc1ncnc2c1c(I)cn2[C@@H]1O[C@H](CO)[C@H](O)C1O (stereo partly drawn)	129% (inactive)	64.4%	1.01 (inactive)	0.838	1250	1240	
Oc1cccc(-c2nc(N3CCOCC3)c3sccc3n2)c1	50.9% (inactive)	83.2%	0.851 (inactive)	0.61	2340	2750	
O=C(O)CCC/C=C\C[C@H]1C(=O)C[C@@H](O)[C@@H]1/C=C/[C@@H](O)CCc1ccccc1			0.93 (inactive) and 0.922 (inactive)	1.16 and 1.61	5630 and 5680	6050 and 6160	102 (inactive)
COC(C)(C)CCCC(C)C/C=C/C(C)=C/C(=O)O (stereo not drawn)			0.916 (inactive)	0.969	5680	6210	91.1 (inactive)
CCCCC[C@H](O)CC[C@H]1[C@H](O)CC(=O)[C@@H]1CCCCCCC(=O)O			0.898 (inactive) and 0.911 (inactive)	0.955 and 1.31	5150 and 5260	5740 and 5770	89 (inactive)
O=c1cc(-c2ccc(O)cc2)oc2c(C3O[C@H](CO)[C@@H](O)[C@H](O)[C@H]3O)c(O)cc(O)c12 (stereo partly drawn)	96.7% (inactive)	101%	0.841 (inactive)	1.12	8230	9780	3.5 (inactive)
CCC(C)N1CCC2(CC1)N=c1c(c3c4c5c(C)c(O)c3c(O)c1=NC(=O)/C(C)=C/C=C/[C@H](C)[C@H](O)[C@@H](C)[C@@H](O)[C@@H](C)[C@H](OC(C)=O)[C@H](C)[C@@H](OC)/C=C/O[C@@](C)(O5)C4=O)N2 (stereo partly drawn)	81.4% (inactive)	74.8%	0.966 (inactive)	0.766	8510	8810	
CCC(=O)OC1(C(=O)CCl)[C@@H](C)C[C@H]2[C@@H]3CCC4=CC(=O)C=C[C@]4(C)[C@@]3(F)[C@@H](O)C[C@@]21C (stereo partly drawn)	141% (inactive)	94.7%	0.789 (inactive)	1.5	5850	7420	2.5 (inactive)
OCCN1C[C@@H](O)[C@@H](O)C(O)C1CO (stereo partly drawn)	147% (inactive) and 57.2% (inactive)	86.4% and 111%	0.903 (inactive)	5.56	12600	14000	
CCCCCCCC/C=C\CCCCCCCC(=O)OCC(CO)OC(=O)CCCCCCC/C=C\CCCCCCCC (stereo not drawn)			1.01 (inactive)	1.34	5020	4970	88.4 (inactive)
COc1ccc2c3c([nH]c2c1)[C@H]1C[C@H]2[C@H](C[C@@H](O)[C@H](OC)[C@H]2C(=O)O)CN1CC3	113% (inactive)	75.4%	0.96 (inactive)	0.581	9000	9370	7.42 (inactive)
